Among the test systems are NCI-H23 lung; NCI-H226 lung; NCI-H322M lung; HOP-62 NSCLC; NCI-H460 lung; HOP-92 NSCLC; NCI-H522 lung; 786-0 renal; COLO 205 colon; DU-145 prostate; K-562 leukemia; MALME-3M melanoma; MDA-MB-231 breast; RXF 393 renal; SF-268 CNS; SF-295 CNS; SF-539 CNS; UACC-257 melanoma; M14 melanoma.
Common to all, as to test: NCI-60 one-dose screen, 48 h (100 = growth as untreated, 0 = no growth, -100 = all killed)
Common to all, as to conditions: 10 µM unless noted

Eight molecules from PubChem BioAssay (NCI) can be followed below.

Structures are written as SMILES. The panel holds about 83,000 compounds, 20% with a hit somewhere; the sample as a whole holds those more often.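 Treatment: one concentration, 48 hours, 96-well format. Scoring: percent growth, with anything below 10 considered active.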 A number with no mark means an inactive call. The source made the active and inactive calls.

On to `COc1cccc(CNCCN2C(=O)c3ccc4c5c(ccc(c35)C2=O)C(=O)N(CCNCc2cccc(OC)c2)C4=O)c1`, for which the growth with NCI-H23 lung was 87.2%; in the experiment on NCI-H226 lung, 95.8%; with NCI-H322M lung, 89.9%; with HOP-62 NSCLC it was 105%; in the experiment on NCI-H460 lung it was 46.8%; in the experiment on HOP-92 NSCLC it was 99.9%. The growth in the experiment with NCI-H522 lung was 86.9%; in the experiment with 786-0 renal, 81%; with COLO 205 colon, 53.7%; in the experiment on DU-145 prostate, 113%; in the experiment on K-562 leukemia, 8.7% (active); in the experiment with MALME-3M melanoma it was 26.3%. Besides, the growth was 78.1% in the experiment with MDA-MB-231 breast; 87% in the experiment with RXF 393 renal; 74.1% in the experiment on SF-268 CNS; 113% in the experiment with SF-295 CNS; 97.8% with SF-539 CNS; 79.1% in the experiment on UACC-257 melanoma. The growth in the experiment with M14 melanoma is 71.7%.

As for `O=C1c2ccccc2-c2c1c1c(NCCCO)nc3ccccc3c1n2Cc1ccccc1`, the growth in the experiment with NCI-H23 lung is 35.1%; with NCI-H226 lung, 21.5%; in the experiment with NCI-H322M lung, 29.6%; in the experiment on HOP-62 NSCLC, -35.5% (active); with NCI-H460 lung it was -29% (active); in the experiment with HOP-92 NSCLC, -33.4% (active). Besides, the growth was 23.3% in the experiment with NCI-H522 lung; -74.3% (active) in the experiment on 786-0 renal; 13.2% in the experiment with DU-145 prostate; 16.9% with K-562 leukemia; -54.6% (active) in the experiment with MALME-3M melanoma; -2.22% (active) with MDA-MB-231 breast. The growth in the experiment on RXF 393 renal was -52.2% (active); with SF-268 CNS, -5.13% (active); with SF-295 CNS, 23.1%; with SF-539 CNS, -49.2% (active); with UACC-257 melanoma it was 56.5%; in the experiment with M14 melanoma, -53% (active).

As to `[O-][n+]1ccccc1CCN(O)CCc1cccc[n+]1[O-]`, the growth with NCI-H23 lung is 97.1%; in the experiment on NCI-H226 lung, 85.7%; in the experiment on NCI-H322M lung, 96.5%; with HOP-62 NSCLC it was 94.1%; with NCI-H460 lung, 115%; with HOP-92 NSCLC, 86.8%. The growth in the experiment with NCI-H522 lung is 81.5%; with 786-0 renal it was 101%; in the experiment on COLO 205 colon, 104%; in the experiment on DU-145 prostate, 111%; with K-562 leukemia, 106%; in the experiment on MALME-3M melanoma, 99.5%. The growth is 97.8% in the experiment on MDA-MB-231 breast; 113% in the experiment on RXF 393 renal; 101% with SF-268 CNS; 103% with SF-295 CNS; 87% in the experiment with SF-539 CNS; 106% in the experiment with UACC-257 melanoma. The growth with M14 melanoma was 94.5%.

As for `COc1ccc(-c2ncc(-c3ccccc3)[nH]2)cc1OC`, the growth in the experiment with NCI-H23 lung is 101%; in the experiment with NCI-H226 lung it was 100%; with NCI-H322M lung it was 218%; with HOP-62 NSCLC, 112%; in the experiment on NCI-H460 lung it was 112%; with HOP-92 NSCLC, 93%. In addition, the growth in the experiment on NCI-H522 lung is 108%; with 786-0 renal it was -10.5% (active); in the experiment with DU-145 prostate it was 131%; in the experiment on K-562 leukemia it was 93.9%; in the experiment with MALME-3M melanoma it was 260%; with MDA-MB-231 breast, 107%. Further, the growth in the experiment on SF-268 CNS was 103%; in the experiment with SF-295 CNS, 88.6%; in the experiment on SF-539 CNS it was 100%; in the experiment on UACC-257 melanoma it was 10.5%; with M14 melanoma, 119%.

For `O=S(=O)(NCCNc1nccc(-c2c(-c3cccc(F)c3)nc3occn23)n1)c1cccc2ccccc12`, the growth was 75.8% with NCI-H23 lung; 53.6% with NCI-H226 lung; 74.8% in the experiment on NCI-H322M lung; 71% with HOP-62 NSCLC; 58.2% in the experiment on NCI-H460 lung; 47% with HOP-92 NSCLC. The growth was 46.2% in the experiment on NCI-H522 lung; 48% in the experiment with 786-0 renal; 40.7% in the experiment with COLO 205 colon; 53.3% in the experiment on DU-145 prostate; 19% in the experiment with K-562 leukemia; 56.1% in the experiment on MALME-3M melanoma. The growth was 58.5% with MDA-MB-231 breast; 38.6% with SF-268 CNS; 58.6% in the experiment on SF-295 CNS; 96.7% in the experiment with SF-539 CNS; 77.4% with UACC-257 melanoma; 54.8% with M14 melanoma.

`C1=C2CNCC3=Cc4ccc5ccccc5c4OC23Oc2c1ccc1ccccc21`: the growth in the experiment with NCI-H23 lung was 52.8%; in the experiment on NCI-H226 lung it was 67.7%; in the experiment on NCI-H322M lung it was 98%; in the experiment with HOP-62 NSCLC, 43.6%; in the experiment with NCI-H460 lung, 33.5%; in the experiment with HOP-92 NSCLC, 37.2%. In addition, the growth in the experiment on NCI-H522 lung was 0.285% (active); with COLO 205 colon, 50.8%; in the experiment with DU-145 prostate, 65.3%; in the experiment with K-562 leukemia, 18.8%; with MALME-3M melanoma, 60.6%; in the experiment with MDA-MB-231 breast, 51.3%. The growth was -3.36% (active) in the experiment on RXF 393 renal; 42.7% in the experiment on SF-268 CNS; 11.6% in the experiment with SF-295 CNS; 50.5% in the experiment on SF-539 CNS; 60.9% with UACC-257 melanoma; 2.63% (active) with M14 melanoma.

`COc1ccc(/C=C(/c2ccccc2)[N+](=O)[O-])cc1`: the growth was -47.9% (active) in the experiment on NCI-H23 lung; -6.73% (active) in the experiment with NCI-H226 lung; 4.07% (active) in the experiment on NCI-H322M lung; -36.2% (active) in the experiment with HOP-62 NSCLC; -23.3% (active) in the experiment with NCI-H460 lung; -55.6% (active) with HOP-92 NSCLC. Besides, the growth in the experiment on NCI-H522 lung is -83.6% (active); with 786-0 renal it was -93.4% (active); in the experiment with COLO 205 colon, -71.9% (active); with DU-145 prostate, -85.5% (active); with K-562 leukemia it was -7.82% (active); in the experiment with MALME-3M melanoma it was -44.2% (active). In addition, the growth in the experiment on MDA-MB-231 breast is -49.3% (active); in the experiment with SF-268 CNS it was 47.6%; in the experiment with SF-295 CNS, 33.2%; in the experiment with SF-539 CNS it was -89.2% (active); in the experiment with UACC-257 melanoma, -0.12% (active); in the experiment on M14 melanoma, 42.8%.

For the molecule `COc1ccc(/C=C/C(=O)c2ccc(OC)c(OC)c2)cc1O`, the growth was 73.1% in the experiment with NCI-H23 lung; 86.3% in the experiment with NCI-H226 lung; 78.6% in the experiment on NCI-H322M lung; 39.7% with HOP-62 NSCLC; 44.2% in the experiment on NCI-H460 lung; 29.1% in the experiment on HOP-92 NSCLC. The growth with NCI-H522 lung is 51.9%; in the experiment on 786-0 renal, 98.2%; in the experiment with COLO 205 colon, 104%; with DU-145 prostate it was 21%; in the experiment on K-562 leukemia, 14.7%; in the experiment on MALME-3M melanoma, 90.9%. Moreover, the growth is 73% with MDA-MB-231 breast; 72.1% in the experiment on RXF 393 renal; 80.7% in the experiment with SF-268 CNS; 104% with SF-295 CNS; 79.8% with SF-539 CNS; 96.6% in the experiment with UACC-257 melanoma. Further, the growth with M14 melanoma is 97.7%.
